Data: ChEMBL document CHEMBL3988442, “University of Dundee, Small-Polar-MMV Screening Library” (2021)
In all, about 48,000 compounds went through this assay and about 13,000 (27%) showed an effect of 50% or more. The list shows a part of the results.

These compounds were tested on Wolbachia pipientis (assay: Anti-Wolbachia Cell-Based Screen). Conditions: 5 µM.
Assay type: functional
Design: scale not given: in the data most compounds retested in dose-response had high values

| SMILES | Percent Effect [%] |
| --- | --- |
| COc1c(C2CCCN2C(=O)c2ccnc(N(C)C)c2)c(C)nn1C (configuration not stated) | 3.661 |
| Cc1cccc(N2CCN(CCCNC(=O)c3nccn3C)CC2)c1 | 29.8 |
| Cc1nc(C)n(CC2CCCN2CC(=O)NCCc2ccccc2)n1 (configuration not stated) | 5.202 |
| c1cnnc(N2CCCC(NCc3nc(-c4ccsc4)no3)C2)c1 (configuration not stated) | -5.717 |
| Clc1ccccc1CCN1CCN(c2ccc3nncn3n2)CC1 | 114.3 |
| Cc1cc(C(=O)N2CCOC(c3ccc(Cl)c(Cl)c3)C2)[nH]n1 (configuration not stated) | -12.35 |
| CNc1ccnc(N2C[C@@H](C)[C@](O)(C3CCC3)C2)n1 | -0.8884 |
| CN(c1ncc(C(=O)NCc2ccccc2)c(N)n1)C1CCCCC1 | 2.294 |
| O=C(NC1CC1)c1cc(NC(=O)N2CCSCC2)ccc1Cl | -25.35 |
| O=S(=O)(Nc1ccc(N2CCOCC2)cc1)c1cccc(F)c1 | 2.423 |
| CCN(CC)CCNC(=O)c1cc(C(C)C)nc(N2CCCC2)n1 | 3.007 |
| COCC(=O)N1CCC2(COCc3cnc(NCc4ccco4)nc32)C1 (configuration not stated) | 94.68 |
| CCCOc1ccc2c(c1)OCC(C(=O)NC(C)Cn1ccnc1)=C2 (configuration not stated) | 6.426 |
| CC1CCN(C(=O)CSCCN2CCOCC2)CC1 | 94.74 |
| COc1cc(Cl)c(C)cc1NC(=O)CCNc1ccc(C#N)cn1 | -3.637 |
| CC(C)COCC(NC(=O)c1cccnc1)c1ccco1 (configuration not stated) | -0.4808 |
| COCCN1CCN(C(=O)C[C@@H]2C[C@@H](C(C)C)[C@H](CC#N)C=C2C)CC1 | 7.225 |
| CC(NC(=O)c1cccnc1N(C)C)c1ccccc1Cl (configuration not stated) | 5.567 |
| Cc1oc(CN(C)C(=O)c2ccc(Br)cc2)cc1C(=O)O | 5.692 |
| CNc1nc(C(=O)NCC2CCOc3ccccc3C2)cs1 (configuration not stated) | 3.092 |
| N#Cc1ccccc1OCCN1CCCC1Cn1cccn1 (configuration not stated) | 7.756 |
| COc1ccsc1C(=O)Nc1cc(Cl)c(=O)n(C)c1 | -0.9546 |
| COC(=O)C1CCN(CC2(c3ccc(C)cn3)CCNCC2)CC1 | -5.791 |
| O=C(NC1CCCCC1)c1c(F)cccc1F | -11.27 |
| CCCc1nc(C)cc(N2CCNC(C(=O)Nc3ccc(C)nc3)C2)n1 (configuration not stated) | -5.575 |
| CNC(=O)C1CN(C(=O)COc2ccccc2)Cc2cn(C)nc21 (configuration not stated) | 122.8 |

| SMILES | Percent Effect [%] |
| --- | --- |
| Cc1ccc(CC(=O)N2CCCC(c3nc(C)cs3)C2)cn1 (configuration not stated) | -6.398 |
| CCCSCC(=O)Nc1ncn(CC(=O)N2CCCCCC2)n1 | -27.1 |
| O=C(O)C(=O)O.c1csc(-c2noc(C3CN(Cc4ccc5c(c4)CCO5)C3)n2)c1 | 26.44 |
| COCCC(=O)N1CCN(CCN(C)C)c2ncccc2C1 | 4.239 |
| CCCn1ccnc1CNC(=O)C1COc2cc(OC)ccc2C1 (configuration not stated) | -6.706 |
| O=C(C1CC(=O)N(c2n[nH]c3cc(Br)ccc23)C1)N1CCSCC1 (configuration not stated) | 118.9 |
| CNc1cncc(C2CCN(C(=O)c3cnco3)CC2)n1 | 87.6 |
| Cc1ccc(C2COCCN2C(=O)c2ccc(CN(C)C)cc2)o1 (configuration not stated) | -6.944 |
| CCN(c1ccc(C(=O)NCc2ccnc(C)n2)cc1)C(C)C | -16.63 |
| Cc1cccc(-c2noc(CN3CCOCC3C)n2)c1 (configuration not stated) | 119.9 |
| CCOc1ccccc1-n1c(C2CC(=O)N(C)C2)n[nH]c1=O (configuration not stated) | 114.8 |
| CN1CCN(c2cc(CNCc3cccc4c3OCO4)ccn2)CC1 | 11.73 |
| COc1cccc(-n2cc(CN(C)C(=O)c3cc[nH]n3)cn2)c1 | -0.6043 |
| Cc1ccc([C@]2(O)CC[C@H]3CN(Cc4ccc(Cl)cc4Cl)C[C@H]32)nc1 | 121.2 |
| O=C(c1ccsc1)N1CCc2onc(CN3CCOCC3)c2C1 | -3.104 |
| Cc1nc(C)n(CCCNC(=O)C(C)n2ccnc2C(C)C)n1 (configuration not stated) | 3.373 |
| CC(C)C(NC(=O)c1nc(N2CCOCC2)ncc1Cl)c1cccs1 (configuration not stated) | 8.573 |
| CCn1ccnc1C1CCN(c2ncnc3ccsc23)CC1 | -4.66 |
| CCN(C(C)c1cccc(O)c1)S(=O)(=O)c1cccnc1 (configuration not stated) | -1.511 |
| c1coc(CN2CCc3ncnc(C4CCOC4)c3CC2)c1 (configuration not stated) | -7.93 |
| CCOc1cc(/C=C/c2ncc(C(=O)O)s2)cc(Br)c1O | 111.7 |
| Cn1ccnc1SCCNC1CCN(c2nc3ccccc3s2)CC1 | 0.5729 |
| Cc1ncsc1-c1nc(Cc2cccs2)nn1C1CCN(C)CC1 | -9.082 |
| O=C(O)C(F)(F)F.O=C(c1ccco1)N1CCCC2(CN(Cc3ccsc3)CCO2)C1 (configuration not stated) | 0.02281 |
| CC(C)C1=NOC2(CCN(Cc3c[nH]c4ccccc34)CC2)C1 | 126.9 |
| COCCC(=O)NCc1ccc(-c2ccccc2C(=O)O)cn1 | 105.5 |

| SMILES | Percent Effect [%] |
| --- | --- |
| CCCc1ccc(C(C)Nc2ncnc3c2CCNC3)cc1 (configuration not stated) | -93.4 |
| CC(=O)N1Cc2cnc(C(C)(C)C)nc2C1 | -14.29 |
| CCc1ncc(CN2CCCC3(CCC(=O)N(CCC(C)C)C3)C2)cn1 (configuration not stated) | -16.36 |
| CCN(Cc1noc(C(C)C)n1)Cc1ccc(C#N)cc1F | 13.78 |
| Cc1cc(F)ccc1-c1ccccc1CC1CNCCNC1=O.Cl (configuration not stated) | 140 |
| Cc1ccc(C)c2c(O)cc(CNCC(=O)N3CCCC3)nc12 | -11.62 |
| CCCSc1nc(O)c(CC)c(=O)n1-c1ccccc1 | -0.2298 |
| Cc1cc(N2CCCC2c2cnccn2)ncn1 (configuration not stated) | -8.281 |
| FC(F)Oc1ccccc1CN1CCCC(c2nccn2CC2CC2)C1 (configuration not stated) | -15.63 |
| Cc1ccc2c(n1)N(CCN(C)C)CCN(C(=O)c1ccsc1)C2 | -6.316 |
| Cc1cc(C)n2nc(C(=O)N3CCCC4(CNC(=O)O4)C3)cc2n1 (configuration not stated) | 1.638 |
| CC(C)CN1CCCC2(CCN(C(=O)c3cnccn3)C2)C1 (configuration not stated) | -16.61 |
| Cc1cc(C)n(CC2CCCN2Cc2ccc(F)cc2C#N)n1 (configuration not stated) | -16.28 |
| CCc1nc2n(n1)CC(NCC(=O)Nc1ccc(Cl)cn1)CC2 (configuration not stated) | -9.728 |
| COCC1CN(Cc2ccccn2)Cc2cn(C)nc21.O=C(O)C(F)(F)F.O=C(O)C(F)(F)F.O=C(O)C(F)(F)F (configuration not stated) | -7.522 |
| CS(=O)(=O)c1ccc(NC(=O)NCc2ccc(F)cc2)cn1 | 9.509 |
| COc1c(CNCC(c2cccc(F)c2)N(C)C)c(C(C)C)nn1C (configuration not stated) | 10 |
| O=C(NCc1ccccc1Cn1ccnc1)N1CCOCC1 | -11.31 |
| CN(C)c1cc(CNC(=O)Nc2ccc(F)cc2)ccn1 | 2.745 |
| CNC(=O)[C@@H](c1ccccc1OC)N1CCC[C@H]1C(=O)N1CC[C@@H](O)C1.Cl | 4.858 |
| O=C(CC1Cn2ncnc2NC1=O)Nc1ccc(F)c(F)c1 (configuration not stated) | 110.9 |
| COc1ccc(C(O)CNC(=O)Cn2ccc(=O)n(C)c2=O)cc1 (configuration not stated) | 1.675 |
| COc1ccc(NC(C)C(=O)N2CCN(c3ncccn3)CC2)cn1 (configuration not stated) | -16.98 |
| CNC(=O)COC1COC2(CCN(c3cnccn3)CC2)C1.O=C(O)C(F)(F)F (configuration not stated) | 11.18 |
| O=C1CCC2(CCCN(C(=O)c3cccnc3)CC2)N1 (configuration not stated) | -2.669 |
| Cc1cccc(CN2C[C@@H]3CN(C(=O)c4cnccn4)C[C@@H]3C2=O)c1 | -5.846 |

| SMILES | Percent Effect [%] |
| --- | --- |
| COc1ccc2c(c1)C(NCCc1c(C)noc1C)CCCO2 (configuration not stated) | -2.374 |
| COc1ccc(CC(=O)NC2(C)CCS(=O)(=O)C2)cc1F (configuration not stated) | 7.488 |
| CO[C@H]1CN(C(=O)c2ccc3oc(C)cc3c2)C[C@@]12CCCO2 | 96.35 |
| O=C(Cc1cc(F)cc(Cl)c1)N[C@@H]1CCNC[C@H]1O | -5.906 |
| Cc1ncsc1CN1C[C@@H](OCC2CC2)[C@H]2OCCC[C@H]21 | -10.25 |
| O=C1NC2(Cc3ccccc31)CN(CC1CCNC1)C2 (configuration not stated) | 109.8 |
| CCc1ncc2c(n1)CN(C(=O)c1c(C)[nH]c(C(C)=O)c1C)C2 | 1.251 |
| Cc1[nH]ncc1CCCNC(=O)N1CCCC(c2nncn2C)C1 (configuration not stated) | 131.8 |
| N#CCSCCCN1CCN(C(=O)c2cccc(Cl)c2)CC1 | 87.64 |
| O=C(CSc1ccccc1Cl)NS(=O)(=O)c1ccc2c(c1)OCCO2 | 0.8211 |
| COc1ccc(/C=C/CN2CCC3(C2)CN(C)C(=O)O3)cc1 (configuration not stated) | -32.82 |
| c1cc(-c2noc(CN3CCn4c(nnc4C4CC4)C3)n2)co1 | -9.374 |
| CCC(NC(=O)NC1CCN(S(C)(=O)=O)CC1)c1cccs1 (configuration not stated) | 5.409 |
| O=S(=O)(c1ccccc1)N1CCOCC(Cc2cccnc2)C1 (configuration not stated) | 91.68 |
| CC(C)OC(=O)CN1N=C(C(=O)N2CCCC2)S(=O)(=O)c2ccccc21 | 15.65 |
| CN1CCN(Cc2c[nH]cn2)CC12CCC(=O)N(CC1CC1)CC2 (configuration not stated) | -17.33 |
| CCOCCC(=O)N1Cc2cnc(-c3ccccc3)nc2C1 | -9.321 |
| Cn1cnnc1CC1CCN(Cc2nn(C)c3cccc(Cl)c23)CC1 | -2.14 |
| CC(C)n1c(=O)c2sccc2n(CC(=O)Nc2cccc(Cl)c2)c1=O | 121.3 |
| Cc1ccc(CN2CC[C@H]3OCC[C@@]3(C(=O)N3CCCO3)C2)s1 | 100.6 |
| Cc1cc(C(=O)NC2CCN(c3ncccc3C#N)CC2)no1 | -13.19 |
| Cc1nccn1[C@@H]1CC[C@@H](NC(=O)CCCn2cccn2)[C@H]1O | 100.2 |
| COc1cc(Oc2ccc(C(F)(F)F)cn2)ccc1CN1CCCC1 | 2.757 |
| COc1ccccc1CC1CCCN(C(=O)c2n[nH]c3c2CCC3)C1 (configuration not stated) | -10.41 |
